Source: PubChem
Pf growth 96h: Primary qHTS for delayed death inhibitors of the malarial parasite plastid, 96 hour incubation. actives 6.9% (n = 320,000). AID 504834, 2011. Potency, µM (highest dose often 28.7 µM), hits mostly inhibitors. P. falciparum luciferase reporter growth, 96 h
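Erythrocytes infected with luciferase-expressing P. falciparum were dispensed at 2% hematocrit and 0.05% parasitemia (final), then incubated with compounds 96 hours at 37 C in 5% CO2. Luminescence after detection reagent addition reported growth.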
Shiga toxin inh: A qHTS for Small Molecule Inhibitors of Shiga Toxin; Vero cells, Shiga toxin protein synthesis inhibition reporter; inhibition, % at 38.7 µM; actives 9.2% (n = 290,000); in the data active = inhibition mostly above about 28%, no sharp cut-off; inactive = mostly below about 43%
NS1 inh: qHTS Assay for Inhibitors of Influenza NS1 Protein Function; actives 0.4% (n = 270,000); Potency, µM (highest dose often 46.1 µM); AID 2326, 2010; calls by dose curve; note: actives are rising curves; nearly all actives have a fitted effect of over 50% in size
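Growth recovery, yeast-based: influenza A NS1 expressed in S. cerevisiae causes slow growth, and suppressors are detected by OD600. The parent strain without NS1 is used as positive control.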
Pf growth 48h: Primary qHTS for delayed death inhibitors of the malarial parasite plastid, 48 hour incubation | P. falciparum luciferase growth in erythrocytes, 48 h | Potency, µM (titrated, usually from 28.7 µM), actives largely listed as inhibitors | actives 5.9% (n = 310,000)
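A one-generation exposure of luciferase-tagged malaria parasites in RPMI 1640/Albumax erythrocyte culture, 37 C and 5% CO2. Inhibition is inferred from decreased luminescence after adding detection reagent.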
CHX counter: Cycloheximide Counterscreen for Small Molecule Inhibitors of Shiga Toxin; cell reporter, cycloheximide protein synthesis inhibition counterscreen; actives 12% (n = 300,000); AID 2314, 2010; max response, %; in the data active = max response mostly above about 13%, no sharp cut-off; inactive = mostly below about 14%; note: read at 38.3 µM for the half of the compounds with a filed dose
Of the large screens only hits and unclear results are named; the others gave an inactive call. Sampled rows, rich in hits. Any-hit rate of the full collection: about 21%. Unless noted, calls come from the whole dose curve; as a rule, active = well fitted inhibition curve with a large enough effect; inconclusive = small, poorly fitted or top-dose-only effect, or another doubt; inactive = no such curve, though single readings can be large or run the other way.

COc1ccc(Cn2cccc(NC(=O)Nc3ccc(F)cc3)c2=O)cc1	none
Nc1nc(SCC(=O)Nc2ccc([N+](=O)[O-])cc2)n[nH]1	none
CCCCOCC(O)Cn1c(C)nc2ccccc21 (centres undefined)	none
Cc1ccc(NC(=O)NC2CCCCC2)cc1Cl	Shiga toxin inh 59, CHX counter 34 (no result: Pf growth 96h)
CSc1ccc(Cl)c(C(=O)NCCOc2ccccc2)c1	Pf growth 96h inconclusive, CHX counter 26
COc1ccc2nc(SCC(=O)/C(C#N)=C(\C)N)[nH]c2c1	Shiga toxin inh 96.8, CHX counter 46.6
COc1ccc(NC(=O)c2oc3ccccc3c2C)cn1	none
O=C(CN1CCCCC1)Nc1ccccc1Oc1ccccc1	Pf growth 96h inconclusive, Pf growth 48h inconclusive
CCOC(=O)c1c(NC(=O)c2noc(C)c2[N+](=O)[O-])sc(C(C)=O)c1C	none (no result: NS1 inh)
O=C(/C=C/c1ccco1)N1CCN(S(=O)(=O)/C=C/c2ccccc2)CC1	Pf growth 96h inconclusive, NS1 inh inconclusive, Pf growth 48h inconclusive, CHX counter 30
CCOc1ccc(NC(=O)NNC(=O)c2cc3ccccc3cc2O)cc1	NS1 inh inconclusive
CN1CCN(C(=O)c2cc3c(=O)n4ccccc4nc3s2)CC1	Shiga toxin inh 49, CHX counter 12
Cc1cccc(C(=O)NCCNC(=O)c2cccc(C)c2)c1	none
O=C(Nc1ccc(S(=O)(=O)Nc2nccs2)cc1)c1ccc(=O)[nH]c1	none
C/C(=N\NC(=O)c1cc(C)nc2ccccc12)c1ccco1	Pf growth 48h inconclusive
COc1ccc2nc(SCC(N)=O)[nH]c2c1	NS1 inh inconclusive (no result: Pf growth 96h)
Clc1cccc(-c2nc(NCCCN3CCOCC3)c3ccccc3n2)c1	Pf growth 96h inconclusive, Pf growth 48h inconclusive
COc1ccc(Nc2nc(N)nc(CSC(=S)N3CCCCC3)n2)cc1	Shiga toxin inh 36, CHX counter 48 (no result: NS1 inh)
Cc1c(OC(C)C(=O)N2C[C@H]3C[C@@H](C2)c2cccc(=O)n2C3)ccc2c3c(c(=O)oc12)CCCC3 (some centres undefined)	Pf growth 96h inconclusive, Pf growth 48h inconclusive
CN(C(=O)C1CCCCC1)C1CCS(=O)(=O)C1 (centres undefined)	none (no result: Shiga toxin inh, NS1 inh, CHX counter)
N=c1ccn(Cc2ccc([N+](=O)[O-])cc2)cc1	Pf growth 96h inconclusive, Pf growth 48h 4.15µM
Cc1ccc(C(=O)Nc2cccc(Oc3ccccc3)c2)o1	CHX counter 30.2 (no result: Pf growth 48h)
CCOC(=O)NCc1ccc2c(c1)cc(C)n2C	CHX counter 15
COc1ccc(NC(=O)CSC2CCCCC2)cc1	Shiga toxin inh 153, CHX counter 61 (no result: Pf growth 96h)
c1ccc(CN2CCOCC2)cc1	none (no result: Pf growth 96h)
COc1cc(NCc2ccc3nc(N)nc(N)c3c2C)cc(OC)c1OC	Pf growth 96h 0.0048µM, Pf growth 48h 0.006µM (no result: NS1 inh)
COc1ccc(OC)c(Nc2ncnc3c2cnn3-c2ccccc2)c1	CHX counter 21
Cc1cc(O)c(N)c(C)c1Cl	Pf growth 96h inconclusive, Pf growth 48h 3.3µM (no result: NS1 inh)
COc1ccc(C2CCCN2C(=S)Nc2cccc(C)c2)cc1OC (centres undefined)	Pf growth 96h inconclusive, Pf growth 48h 11.7µM (no result: NS1 inh)
COC(=S)N/C(=N\S(=O)(=O)c1ccc(Cl)cc1)c1ccccc1	none
CC(=O)c1ccc(NC(=O)COc2ccccc2C(=O)Nc2ccccc2)cc1	Shiga toxin inh 49, Pf growth 48h inconclusive, CHX counter 13
Cc1ccc(/C=N/n2cnc3sc(-c4ccccc4)cc3c2=O)o1	Shiga toxin inh 47, CHX counter 24 (no result: Pf growth 48h)
Clc1ccccc1Cc1noc(CN2CCN(c3cnccn3)CC2)n1	Pf growth 96h inconclusive, Pf growth 48h inconclusive, CHX counter 13
O=C(CCn1c(=O)c2cccn2c2cccnc21)N1CCN(c2cccc(Cl)c2)CC1	Pf growth 96h inconclusive, Pf growth 48h 9.3µM
CN(C(=S)Nc1ccc(Oc2ccccc2)cc1)c1ccc(O)cc1	none
O=C(NC1CCCCCC1)c1cc2c(=O)n3ccccc3nc2s1	Pf growth 96h inconclusive, Shiga toxin inh 75, CHX counter 29
CCN(Cc1nc(-c2cccc(C)c2)no1)C(=O)c1ccco1	none
COc1ccc(-c2cc(C(=O)N/N=C/c3sccc3C)c3ccccc3n2)c(OC)c1	Pf growth 96h 12µM (no result: Pf growth 48h)
